# Test results: PMC8384837, “Expanding the binding specificity for RNA recognition by a PUF domain”
# Biological target: PUM1 PUF domain R5-KYG (Homo sapiens, UniProt Q14671 828-1176, C1007K;R1008Y;Q1011G)
# Experiment: yeast three-hybrid, YBZ-1, SC-Leu-His + 0.5 mM 3-AT, 4 days
# Settings: tags: N-Gal4 AD-HA kept; label: inside an RPR1-promoter hybrid RNA with tandem MS2 sites; ssRNA
# Method in brief: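 Pumilio-1 PUF domain libraries, randomized (NNK) at the three base-contacting residues of each repeat, were co-expressed with matching RNA elements from a centromeric plasmid in strain YBZ-1 (LexA–MS2 coat fusion, HIS3 reporter). Transformants were plated on SC-Leu (input) and SC-Leu-His + 0.5 mM 3-AT (selection) for four days, and repeat regions were PCR-amplified and Illumina-sequenced. The interaction score is the log2 change in variant frequency from input to selection, with pseudocount 1 where absent.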
# Chain of PUM1 PUF domain R5-KYG (Q14671 828-1176 C1007K/R1008Y/Q1011G): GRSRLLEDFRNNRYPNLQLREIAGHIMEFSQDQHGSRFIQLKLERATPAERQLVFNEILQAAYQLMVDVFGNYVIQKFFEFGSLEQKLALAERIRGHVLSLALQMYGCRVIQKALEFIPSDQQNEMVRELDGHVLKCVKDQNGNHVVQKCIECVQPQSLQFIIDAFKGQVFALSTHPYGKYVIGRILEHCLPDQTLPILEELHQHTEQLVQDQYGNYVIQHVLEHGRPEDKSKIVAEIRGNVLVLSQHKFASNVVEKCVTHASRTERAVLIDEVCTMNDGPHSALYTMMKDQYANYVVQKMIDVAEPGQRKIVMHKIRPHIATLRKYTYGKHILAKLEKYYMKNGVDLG
row,Sequence,binding signal
1,GGCUAGAACUAGUGGAUCCCCCGGCGCCCGGCGGCUCGAGCCCGGGUAAGUGUCAAUAGUCUGCAUGCCGCCGGGCGCCAUGCCUGCAGGUCGACUCUAGAAAACAUG,5.55 log2 enrichment (interaction score)
2,GGCUAGAACUAGUGGAUCCCCCGGCGCCCGGCGGCUCGAGCCCGGGUAAGUGUAAAUAGUCUGCAUGCCGCCGGGCGCCAUGCCUGCAGGUCGACUCUAGAAAACAUG,3.77 log2 enrichment (interaction score)
3,GGCUAGAACUAGUGGAUCCCCCGGCGCCCGGCGGCUCGAGCCCGGGUAAGUGUGAAUAGUCUGCAUGCCGCCGGGCGCCAUGCCUGCAGGUCGACUCUAGAAAACAUG,2.74 log2 enrichment (interaction score)
